# KDM5B inhibitor = inhibitors of human KDM5B histone demethylase; hit rate 2.6% among 220,000; Q9UGL1; Potency, µM (series often up to 57.7 µM), actives largely listed as inhibitors; AID 1347165; KDM5B demethylase, FDH-coupled NADH fluorescence (FDH is formaldehyde dehydrogenase); active = well fitted inhibition curve with a large enough effect; note: nearly all actives have a fitted effect of over 70% in size
#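 Measured: NADH fluorescence change, 30 min, RT. System: KDM5BΔAP 200 nM final, H3K4me3 peptide, α-KG, Fe(II), ascorbate, NAD⁺ plus FDH, pH 7.5 HEPES. Compounds: titrated, 10 min pre-incubation with enzyme.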
# A number is an active result; - = inactive. The sample as a whole holds a higher share of hits than the screen did.
SMILES,KDM5B inhibitor
Cn1c(N)c(-c2csc(Nc3ccccc3)n2)c(=O)n(C)c1=O,-
O=C(Nc1cc(=O)[nH]c2nc(C(F)(F)F)nn12)c1ccc(Cl)cc1Cl,-
Cc1ccc(C(=O)NC2CCN(c3cc(-c4cccs4)[nH]n3)C2)cc1F (centres undefined),3.98µM
CC(NC(=O)c1ccc2c(c1)OCO2)C(=O)N1CCN(c2ccccn2)CC1 (centres undefined),32µM
CC(C)(C)c1ccc(-c2csc(NC=C(C#N)C#N)n2)cc1,-
O=C(NCCc1ccc(Cl)cc1Cl)C1CNCCO1 (centres undefined),-
O=C(Cc1ccccc1)N1CCn2c(nnc2[C@@H]2C[C@@H](O)CN2Cc2ccccc2)C1,-
Cn1cc(-c2cccc(COc3ccc4c(cnn4CC[S+](C)(=O)[O-])c3)c2)cn1,-
Cc1cccc(CCCCCCCCCCCC(=O)O)c1,-
N#Cc1cc2c(=O)n(CCCCN3CCCC3)ccc2[nH]c1=O,28µM
O=C(COc1ccccc1)N1C[C@@H]2C[C@H](C1)c1ccc(-c3cccc(C(F)(F)F)c3)c(=O)n1C2,22µM
CN(C)S(=O)(=O)c1ccc(NC(=O)CCc2ncc(-c3ccc(F)cc3F)o2)cc1,-
Cc1cccc(NC(=O)c2nc3ccccc3nc2N2CCOCC2)c1C,-
COCC(=O)N[C@@H]1CN(Cc2ccncc2)C[C@H]1CN(C)C,25µM
Cc1ccc(CNC(=O)c2ccc3c(c2)n(Cc2ccccc2)c(=O)c2ccnn23)o1,32µM
CC(C)NC(=O)c1cc(-c2ccccc2F)cc2c1OCCN2Cc1cccnc1,22.4µM
CC(C)N(C)CC1CCN(C(=O)Nc2cccc(Cl)c2)CC1,-
O=C(O)CNS(=O)(=O)c1ccc(F)c(F)c1F,-
CN(CC(=O)N[C@H]1[C@H]2CCO[C@H]2[C@@H]1N(C)C)Cc1ccc(F)cc1,-
CC(C)(C)CC(=O)N1CCN2C(=O)c3cc(Br)ccc3NC(=O)[C@H]2C1,-
COCc1ccc2c(c1)c(OC(C)(C)C(=O)NCc1ccncc1)nn2Cc1cccnc1,-
CCOc1ccc(NC(=O)c2nn(Cc3ccccc3)c(=O)c3ccccc23)cc1OCC,-
CCCCCC(=O)N/N=C/c1cccc(Cl)c1,-
Cc1cc(C)c(S(=O)(=O)Nc2ccc3oc(C)nc3c2)c(C)c1,-
Cc1ccc(C(=O)NCCn2ccn3nc(-c4ccc(F)cc4)cc3c2=O)cc1F,-
SMILES,KDM5B inhibitor
CN(C)C[C@@H]1CN(Cc2cccnc2)C[C@H]1NC(=O)c1ccc(C#N)cc1,-
CC(C)C[C@@H]1N[C@H](C(=O)O)Cc2cn(CC3CC3)c3cccc1c23,32µM
O=C(/C=C/C=C/c1ccc([N+](=O)[O-])cc1)c1ccccc1,-
COc1ccc(CNC(=O)CSc2nc(C3CC3)nc3ccccc23)cc1,-
O=C(NCc1cccc(F)c1)c1ccc(-n2cnc3cccnc32)cc1,-
Cc1ccc(C(O)CNC(=O)Nc2c(C)cc(C)cc2C)cc1 (centres undefined),-
O=C(NCc1cccnc1)c1cnc2c(c1)N([S+](=O)([O-])c1cccnc1)CCC2,-
Cc1ccc(NS(=O)(=O)c2ccc(NC(=O)N3CCCCC3)cc2)cc1,-
CCCCNC(=O)CC(c1cccc2c1OCO2)c1c[nH]c2c(CC)cccc12 (centres undefined),-
COc1cccc([S+](=O)([O-])N2CCC3(C2)C(=O)N(C)c2ccccc23)c1 (centres undefined),-
CCCCN(CC)C(=O)c1nnn2cc(-c3ccc(Cl)cc3)[nH]c(=O)c12,-
COc1cc(F)cc(-c2ncc3c(n2)OCCN(C)C3=O)c1,35µM
CCn1ncc(NC(=O)Cn2ncc3cc(-c4cc(F)ccc4F)ccc32)n1,20µM
O=C(CCCc1ccccc1)N1CCC(c2noc(-c3ccccc3)n2)C1 (centres undefined),-
N#Cc1ccc(OCCSCc2cccc3ccccc23)cc1,-
COc1ccc(NCC(=O)NC(C)(C#N)C(C)C)cc1Cl (centres undefined),-
Cc1nn2c(c1-c1ccccc1-c1ccccc1)N(C(=O)COc1ccccc1)CCC2,-
COc1ccc(C)cc1-n1nnc(C(=O)Nc2ccc(Br)cc2)c1C,-
COc1ccc(CNc2nc(-c3ccco3)nn2C(=O)CC(C)C)cc1,-
Fc1cccc(CNc2ccc3nnc(-c4ccccn4)n3n2)c1,-
CCOCCCNC(=O)N[C@H](C(=O)O)C(C)CC (some centres undefined),-
CC(C)c1ccc(NS(=O)(=O)c2ccc3c(c2)-c2oncc2CO3)cc1,-

# From PubChem BioAssay
